According to the supplement of paper PMC11732987, “Enantioselective OTUD7B fragment discovery through chemoproteomics screening and high-throughput optimisation” (Communications Chemistry, 2025):
Unmarked numbers belong to inactive results.

Tests used:
Test in all cases: log2 ratio of Biotin-Ahx-Ub-VS probe labelling (fragment/DMSO); higher = less target engagement (more negative = stronger competition), active = hit call of the paper (q ≤ 0.05, log2 ratio ≤ -1)
Settings in all cases: compound concentration: 200 uM; treatment time: 3 h
USP19 = target: T1, USP19 (UniProt O94966)
T1 sequence (whole entry): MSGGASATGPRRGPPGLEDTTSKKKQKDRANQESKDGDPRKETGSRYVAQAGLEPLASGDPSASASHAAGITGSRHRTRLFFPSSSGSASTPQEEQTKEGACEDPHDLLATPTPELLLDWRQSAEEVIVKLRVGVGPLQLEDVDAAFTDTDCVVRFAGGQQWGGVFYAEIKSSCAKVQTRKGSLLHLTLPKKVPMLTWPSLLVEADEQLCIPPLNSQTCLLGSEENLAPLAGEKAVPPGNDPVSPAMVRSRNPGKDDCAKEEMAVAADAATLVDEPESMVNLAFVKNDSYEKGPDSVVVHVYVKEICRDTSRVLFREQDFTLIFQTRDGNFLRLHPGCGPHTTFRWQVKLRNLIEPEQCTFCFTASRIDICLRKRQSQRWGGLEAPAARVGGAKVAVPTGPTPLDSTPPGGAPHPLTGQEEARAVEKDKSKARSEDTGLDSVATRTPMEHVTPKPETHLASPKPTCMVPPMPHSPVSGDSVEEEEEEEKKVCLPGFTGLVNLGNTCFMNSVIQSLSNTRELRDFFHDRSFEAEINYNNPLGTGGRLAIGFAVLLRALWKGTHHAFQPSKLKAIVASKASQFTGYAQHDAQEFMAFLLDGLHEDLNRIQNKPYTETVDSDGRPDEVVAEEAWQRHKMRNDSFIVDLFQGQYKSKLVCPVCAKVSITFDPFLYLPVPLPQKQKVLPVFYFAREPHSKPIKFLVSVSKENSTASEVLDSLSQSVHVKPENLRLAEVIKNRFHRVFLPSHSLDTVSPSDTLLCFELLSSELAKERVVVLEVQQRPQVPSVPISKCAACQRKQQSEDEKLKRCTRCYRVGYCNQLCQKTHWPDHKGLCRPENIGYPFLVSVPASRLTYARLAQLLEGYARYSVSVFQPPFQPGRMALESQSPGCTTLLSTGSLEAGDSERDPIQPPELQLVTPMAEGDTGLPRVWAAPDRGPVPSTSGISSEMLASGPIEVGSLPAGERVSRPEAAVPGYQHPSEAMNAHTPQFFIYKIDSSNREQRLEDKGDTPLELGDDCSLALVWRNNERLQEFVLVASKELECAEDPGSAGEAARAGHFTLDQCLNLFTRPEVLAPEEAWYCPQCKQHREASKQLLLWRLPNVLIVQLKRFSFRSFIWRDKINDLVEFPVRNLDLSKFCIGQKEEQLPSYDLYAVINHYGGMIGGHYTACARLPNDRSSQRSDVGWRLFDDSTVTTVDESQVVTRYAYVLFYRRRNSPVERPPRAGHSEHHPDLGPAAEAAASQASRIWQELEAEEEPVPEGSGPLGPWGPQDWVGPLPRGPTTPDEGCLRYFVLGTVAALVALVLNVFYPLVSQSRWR
Summary of the method: (§1)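 Each value is an average log2 ratio of fragment to vehicle, tested by unpaired t-test. The underlying Spectronaut label-free quantities were global-median-normalised, and only proteins with ≥2 unique peptides were included. Triplicate HEK293T lysate samples (495 µg) were exposed to fragment at 200 µM or vehicle for 3 h, then to Biotin-Ahx-Ub-VS at 0.5 µM final for 1 h, before NeutrAvidin enrichment of labelled DUBs, LysC and trypsin digestion, and diaPASEF LC-MS/MS.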

USP24 = USP24 (UniProt Q9UPU5)
Summary of the method: as §1

USP25 = target: T2, USP25 (UniProt Q9UHP3)
T2 sequence (whole entry): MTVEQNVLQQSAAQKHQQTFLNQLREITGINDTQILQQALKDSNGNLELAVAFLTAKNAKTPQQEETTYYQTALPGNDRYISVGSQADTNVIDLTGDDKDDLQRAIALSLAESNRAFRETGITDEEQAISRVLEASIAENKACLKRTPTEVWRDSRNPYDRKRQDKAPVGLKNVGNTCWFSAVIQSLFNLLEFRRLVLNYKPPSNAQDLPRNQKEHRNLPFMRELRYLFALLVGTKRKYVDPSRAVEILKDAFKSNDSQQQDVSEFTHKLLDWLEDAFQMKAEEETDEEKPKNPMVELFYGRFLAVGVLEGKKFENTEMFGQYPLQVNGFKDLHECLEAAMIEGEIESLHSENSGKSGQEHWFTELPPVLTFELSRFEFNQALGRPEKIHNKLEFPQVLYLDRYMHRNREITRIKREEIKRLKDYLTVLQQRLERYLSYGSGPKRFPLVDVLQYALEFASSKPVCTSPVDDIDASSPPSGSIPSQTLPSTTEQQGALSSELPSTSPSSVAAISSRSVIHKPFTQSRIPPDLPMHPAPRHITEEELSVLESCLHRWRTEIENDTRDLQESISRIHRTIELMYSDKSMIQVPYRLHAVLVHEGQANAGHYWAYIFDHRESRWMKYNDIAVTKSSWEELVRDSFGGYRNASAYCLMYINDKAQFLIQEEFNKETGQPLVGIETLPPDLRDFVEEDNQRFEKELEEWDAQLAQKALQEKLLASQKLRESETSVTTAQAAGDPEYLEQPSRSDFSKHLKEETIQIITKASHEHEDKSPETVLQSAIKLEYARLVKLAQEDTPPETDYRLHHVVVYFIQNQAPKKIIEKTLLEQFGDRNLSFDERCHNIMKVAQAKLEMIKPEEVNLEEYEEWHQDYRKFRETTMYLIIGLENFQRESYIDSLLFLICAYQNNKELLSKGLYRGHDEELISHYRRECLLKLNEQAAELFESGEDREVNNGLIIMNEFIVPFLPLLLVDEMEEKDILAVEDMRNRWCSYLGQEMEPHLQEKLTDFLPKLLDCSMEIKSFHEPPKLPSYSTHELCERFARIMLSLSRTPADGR
Summary of the method: as §1

USP28 = target: T3, USP28 (UniProt Q96RU2)
T3 sequence (whole entry): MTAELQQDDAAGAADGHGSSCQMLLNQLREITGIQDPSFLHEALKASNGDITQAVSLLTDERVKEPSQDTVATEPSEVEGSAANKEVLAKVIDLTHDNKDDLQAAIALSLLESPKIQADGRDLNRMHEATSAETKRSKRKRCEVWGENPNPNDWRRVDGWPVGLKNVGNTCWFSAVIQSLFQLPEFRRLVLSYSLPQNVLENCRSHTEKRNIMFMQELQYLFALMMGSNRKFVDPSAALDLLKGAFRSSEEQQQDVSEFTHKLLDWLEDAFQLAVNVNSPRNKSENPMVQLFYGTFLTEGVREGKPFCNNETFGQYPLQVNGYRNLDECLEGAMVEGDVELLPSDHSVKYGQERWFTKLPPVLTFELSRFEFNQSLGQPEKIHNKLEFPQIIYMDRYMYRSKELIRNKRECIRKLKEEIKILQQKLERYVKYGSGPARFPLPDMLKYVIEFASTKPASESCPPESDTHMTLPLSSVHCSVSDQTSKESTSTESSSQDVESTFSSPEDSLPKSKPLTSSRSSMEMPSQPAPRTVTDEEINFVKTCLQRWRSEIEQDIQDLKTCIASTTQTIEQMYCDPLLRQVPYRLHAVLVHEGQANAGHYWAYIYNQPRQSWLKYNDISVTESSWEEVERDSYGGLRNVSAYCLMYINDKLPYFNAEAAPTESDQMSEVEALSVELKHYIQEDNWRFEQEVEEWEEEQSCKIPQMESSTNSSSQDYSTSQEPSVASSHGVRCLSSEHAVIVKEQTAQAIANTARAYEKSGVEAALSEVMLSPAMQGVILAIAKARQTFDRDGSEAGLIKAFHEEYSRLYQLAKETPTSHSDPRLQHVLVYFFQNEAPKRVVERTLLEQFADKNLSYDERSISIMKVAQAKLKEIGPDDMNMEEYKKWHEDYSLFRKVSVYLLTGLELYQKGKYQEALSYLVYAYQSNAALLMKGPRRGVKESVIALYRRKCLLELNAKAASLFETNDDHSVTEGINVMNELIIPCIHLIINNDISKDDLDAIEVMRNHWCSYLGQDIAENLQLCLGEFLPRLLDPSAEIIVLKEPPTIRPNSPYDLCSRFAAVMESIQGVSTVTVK
Summary of the method: as §1

Sequence of USP24 (Q9UPU5 whole entry): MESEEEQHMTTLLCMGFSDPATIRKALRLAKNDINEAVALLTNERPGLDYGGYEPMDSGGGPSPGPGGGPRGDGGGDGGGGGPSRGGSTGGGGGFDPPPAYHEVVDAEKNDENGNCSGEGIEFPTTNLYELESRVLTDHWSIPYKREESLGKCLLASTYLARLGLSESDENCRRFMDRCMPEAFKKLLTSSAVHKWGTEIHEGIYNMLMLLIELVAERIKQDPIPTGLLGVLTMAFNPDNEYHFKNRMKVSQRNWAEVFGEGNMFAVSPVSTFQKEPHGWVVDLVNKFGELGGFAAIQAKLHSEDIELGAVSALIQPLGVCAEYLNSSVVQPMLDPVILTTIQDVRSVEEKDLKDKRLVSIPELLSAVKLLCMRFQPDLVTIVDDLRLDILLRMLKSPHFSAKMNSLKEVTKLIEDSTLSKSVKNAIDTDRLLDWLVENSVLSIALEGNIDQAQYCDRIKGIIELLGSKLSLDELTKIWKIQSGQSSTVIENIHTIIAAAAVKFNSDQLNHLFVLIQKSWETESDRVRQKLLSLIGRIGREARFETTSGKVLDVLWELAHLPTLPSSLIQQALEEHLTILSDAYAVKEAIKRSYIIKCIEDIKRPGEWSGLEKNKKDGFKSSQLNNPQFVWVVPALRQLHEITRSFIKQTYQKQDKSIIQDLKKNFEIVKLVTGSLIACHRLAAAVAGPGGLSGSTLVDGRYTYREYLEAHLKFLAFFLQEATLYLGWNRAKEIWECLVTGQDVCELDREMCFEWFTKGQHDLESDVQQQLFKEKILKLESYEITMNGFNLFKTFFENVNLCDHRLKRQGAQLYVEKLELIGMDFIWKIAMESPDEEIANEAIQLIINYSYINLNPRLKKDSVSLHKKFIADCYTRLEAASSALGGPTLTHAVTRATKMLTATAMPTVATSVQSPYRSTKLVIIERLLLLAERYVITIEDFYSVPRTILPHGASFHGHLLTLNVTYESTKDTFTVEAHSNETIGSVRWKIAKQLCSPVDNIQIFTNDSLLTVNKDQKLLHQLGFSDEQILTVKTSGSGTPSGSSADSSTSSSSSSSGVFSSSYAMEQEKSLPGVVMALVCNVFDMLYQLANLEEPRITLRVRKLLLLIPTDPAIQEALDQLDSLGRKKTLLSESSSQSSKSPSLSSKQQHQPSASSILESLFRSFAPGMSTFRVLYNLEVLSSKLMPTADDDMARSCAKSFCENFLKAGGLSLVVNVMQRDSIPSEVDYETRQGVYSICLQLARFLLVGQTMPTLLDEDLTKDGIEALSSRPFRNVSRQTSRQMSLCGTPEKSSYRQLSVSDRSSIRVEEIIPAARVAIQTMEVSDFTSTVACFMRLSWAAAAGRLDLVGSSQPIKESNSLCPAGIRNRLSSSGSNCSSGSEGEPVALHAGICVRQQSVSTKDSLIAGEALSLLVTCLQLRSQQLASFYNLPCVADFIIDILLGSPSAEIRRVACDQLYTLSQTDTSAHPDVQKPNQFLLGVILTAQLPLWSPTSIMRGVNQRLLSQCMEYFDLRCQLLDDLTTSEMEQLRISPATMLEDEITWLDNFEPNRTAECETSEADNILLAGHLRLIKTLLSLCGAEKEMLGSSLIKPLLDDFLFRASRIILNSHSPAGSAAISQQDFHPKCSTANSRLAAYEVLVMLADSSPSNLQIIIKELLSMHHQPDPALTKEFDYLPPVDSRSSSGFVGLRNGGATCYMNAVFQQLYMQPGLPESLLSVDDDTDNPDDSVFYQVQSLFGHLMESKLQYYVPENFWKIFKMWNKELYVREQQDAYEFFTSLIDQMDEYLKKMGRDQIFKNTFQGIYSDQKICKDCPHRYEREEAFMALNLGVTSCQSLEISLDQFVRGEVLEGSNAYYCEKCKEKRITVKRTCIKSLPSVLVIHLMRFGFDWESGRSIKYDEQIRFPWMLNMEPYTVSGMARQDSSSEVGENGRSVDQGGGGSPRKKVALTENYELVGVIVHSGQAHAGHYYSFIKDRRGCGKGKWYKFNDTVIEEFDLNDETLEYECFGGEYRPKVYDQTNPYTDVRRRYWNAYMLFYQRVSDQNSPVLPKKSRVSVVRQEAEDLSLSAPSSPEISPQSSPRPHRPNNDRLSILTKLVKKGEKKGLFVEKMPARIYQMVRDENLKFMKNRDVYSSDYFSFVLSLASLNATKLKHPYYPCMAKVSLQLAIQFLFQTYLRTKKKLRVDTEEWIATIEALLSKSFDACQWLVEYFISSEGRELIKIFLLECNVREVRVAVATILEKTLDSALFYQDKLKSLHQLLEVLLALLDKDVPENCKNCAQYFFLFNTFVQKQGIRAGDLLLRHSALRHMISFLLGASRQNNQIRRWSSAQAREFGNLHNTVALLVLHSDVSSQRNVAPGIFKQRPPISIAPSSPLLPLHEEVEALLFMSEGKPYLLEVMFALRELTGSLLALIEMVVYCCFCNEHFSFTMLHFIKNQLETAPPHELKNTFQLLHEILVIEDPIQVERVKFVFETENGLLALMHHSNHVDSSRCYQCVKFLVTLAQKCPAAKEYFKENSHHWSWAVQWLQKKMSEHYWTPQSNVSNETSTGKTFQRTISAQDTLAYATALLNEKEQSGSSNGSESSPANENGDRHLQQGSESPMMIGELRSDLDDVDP

**Q.** Which “log2 ratio of Biotin-Ahx-Ub-VS probe labelling” value (“log2 ratio” below) (USP19) does the source give for `O=C(CCl)Nc1ccc(Cl)c(F)c1` here?
**A.** -0.486

**Q.** And the “log2 ratio” value (USP24)?
**A.** -1.66 (active)

**Q.** What about the “log2 ratio” value (USP25) of the same compound?
**A.** -1.62 (active)

**Q.** And the “log2 ratio” value (USP28)?
**A.** -1.53 (active)
